Screens: PubChem, National Center for Advancing Translational Sciences (NCATS)
KDM5B inhibitor: blocks human KDM5B histone demethylase activity. Q9UGL1. KDM5B demethylase, FDH-coupled NADH fluorescence (FDH is formaldehyde dehydrogenase). Potency, µM (titrated, usually from 57.7 µM), most hits filed as inhibitors. hit rate 2.6% among 220,000. AID 1347165; active = well fitted inhibition curve with a large enough effect; also: nearly all actives have a fitted effect of over 70% in size
Target sequence (Q9UGL1 whole entry, looked up): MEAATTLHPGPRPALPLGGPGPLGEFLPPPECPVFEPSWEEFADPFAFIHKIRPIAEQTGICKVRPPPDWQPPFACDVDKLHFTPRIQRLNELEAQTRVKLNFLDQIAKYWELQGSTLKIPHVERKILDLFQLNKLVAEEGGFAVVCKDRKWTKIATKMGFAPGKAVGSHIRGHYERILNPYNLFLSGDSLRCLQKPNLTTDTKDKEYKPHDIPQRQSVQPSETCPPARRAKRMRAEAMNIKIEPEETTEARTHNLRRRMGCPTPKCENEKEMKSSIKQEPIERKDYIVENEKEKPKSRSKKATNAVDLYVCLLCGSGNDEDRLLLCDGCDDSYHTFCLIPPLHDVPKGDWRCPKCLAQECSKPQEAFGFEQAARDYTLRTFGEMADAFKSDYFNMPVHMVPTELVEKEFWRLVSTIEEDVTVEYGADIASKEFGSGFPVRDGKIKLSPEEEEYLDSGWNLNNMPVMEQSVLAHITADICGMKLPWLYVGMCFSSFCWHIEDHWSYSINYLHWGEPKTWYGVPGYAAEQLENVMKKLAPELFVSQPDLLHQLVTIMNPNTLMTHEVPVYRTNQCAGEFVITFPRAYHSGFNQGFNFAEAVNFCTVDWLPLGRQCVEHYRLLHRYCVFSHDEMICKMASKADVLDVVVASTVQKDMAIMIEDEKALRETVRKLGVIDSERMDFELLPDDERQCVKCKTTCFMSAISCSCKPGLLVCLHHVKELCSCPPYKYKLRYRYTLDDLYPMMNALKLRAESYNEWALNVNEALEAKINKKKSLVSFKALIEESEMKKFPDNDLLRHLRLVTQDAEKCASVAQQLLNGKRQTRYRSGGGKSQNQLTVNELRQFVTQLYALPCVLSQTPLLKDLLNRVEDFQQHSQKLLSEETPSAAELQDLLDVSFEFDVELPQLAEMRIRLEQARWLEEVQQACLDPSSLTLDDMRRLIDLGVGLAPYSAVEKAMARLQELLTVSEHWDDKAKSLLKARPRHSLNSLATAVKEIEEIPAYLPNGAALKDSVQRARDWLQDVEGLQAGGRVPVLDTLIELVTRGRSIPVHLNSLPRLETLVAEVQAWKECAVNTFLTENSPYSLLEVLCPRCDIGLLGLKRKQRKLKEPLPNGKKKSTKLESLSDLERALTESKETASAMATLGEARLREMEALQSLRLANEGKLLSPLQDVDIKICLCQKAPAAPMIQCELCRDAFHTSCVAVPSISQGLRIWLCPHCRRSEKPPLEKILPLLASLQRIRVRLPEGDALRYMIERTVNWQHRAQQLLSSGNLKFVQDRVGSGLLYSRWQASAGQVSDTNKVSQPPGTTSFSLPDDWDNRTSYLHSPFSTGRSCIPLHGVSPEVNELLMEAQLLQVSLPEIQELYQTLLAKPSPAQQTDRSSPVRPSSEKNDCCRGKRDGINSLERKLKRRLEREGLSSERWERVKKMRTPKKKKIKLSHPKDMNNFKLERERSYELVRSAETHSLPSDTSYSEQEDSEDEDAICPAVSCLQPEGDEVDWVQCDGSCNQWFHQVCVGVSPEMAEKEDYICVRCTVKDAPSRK
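Here, H3K4me3 peptide (12.5 µM in substrate mix) is demethylated by KDM5BΔAP, 200 nM final, after 10 min compound exposure. Formaldehyde product is coupled through FDH (0.25 U/mL in mix) to NADH fluorescence; 30-min ΔRFU feeds dose-response curves.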
Large screens that a line does not name were inactive. The entries come from a sample that favours hits as a whole.

Cc1oc(-c2ccccc2)nc1CC(=O)NCC1CN(C)CCO1 (centres undefined)	none
Cc1c(Br)cnn1CCc1nnc(Nc2ccn(Cc3ccccc3Cl)n2)s1	none
Cc1cc2cc(-c3c(C)noc3C)nc(Nc3ccc(F)cc3)c2o1	KDM5B inhibitor 32µM
COc1ccccc1-c1nc2nccc(-c3cccnc3)n2n1	none
Cn1nccc1-c1cc2c(ccn2C)c(C(=O)NCCc2cnc[nH]2)n1	none
COc1ccc(-c2noc([C@@H]3Cc4nc[nH]c4CN3Cc3ccccc3)n2)cc1	none
COc1ccccc1-c1cc2c(ccn2C)c(C(=O)NCc2cnccn2)n1	KDM5B inhibitor 31.6µM
CCn1c(=O)n(CC(=O)NCC(=O)Nc2cccc(C)c2C)c2ccccc21	none
Cn1ccnc1C(NC(=O)Nc1ccc(F)cc1)c1ccccc1F (centres undefined)	none
O=C(NCCc1ccc(C(F)(F)F)cc1)c1cccc2ncccc12	none
O=C(CCNC(=O)NCc1nc2c(cnn2-c2ccccc2)c(=O)[nH]1)NCc1ccccc1	none
c1ccc(CN2CCNc3cnc(-c4ccc(N5CCOCC5)cc4)cc3C2)cc1	KDM5B inhibitor 35µM
CC(O)c1cc2n(n1)CCCN(C(=O)CCc1cn3ccccc3n1)C2 (centres undefined)	KDM5B inhibitor 25µM
Cc1ccc(-c2nc(N)sc2CC(=O)OCC(=O)Nc2ccc(C)c(C)c2)cc1	none
CC(NC(=O)c1cccc(S(=O)(=O)Nc2ccc3c(c2)OCO3)c1)c1ccc2c(c1)OCCO2 (centres undefined)	none
Cc1ccc(CN(C(=O)c2ccco2)c2nc3nc(C)c(Cc4ccccc4)c(=O)n3[nH]2)cc1	none
CC(CC(=O)Nc1ccc(Cl)cc1)n1ccnc1 (centres undefined)	none
CC(C)(C)NC(=O)CSc1nnc(-c2cccnc2)o1	none
O=C1NC2(CCN(C(=O)c3ccccc3)C2)N=C1c1ccccn1 (centres undefined)	none
CC(C)(C)NC(=O)COc1ncnc2c(Cl)cc(Cl)cc12	none
COc1ccc(Cl)cc1S(=O)(=O)Nc1c(N2CCCC2)c2ccccc2oc1=O	none
CC(C)CCNC(N)=S	none
O=C(CC1CCCCC1)NC(Cc1ccccc1)C(=O)N1CCN(c2ccccn2)CC1 (centres undefined)	KDM5B inhibitor 22µM
CCOc1ccc(/C=C(/C#N)C(=O)c2ccccc2)cc1OC	none
COc1ccc(-c2cc(C[C@H]3CNCC[C@H]3CC(=O)N3CCC(n4c(=O)[nH]c5ccccc54)CC3)no2)cc1	none
CCc1ccc(NC(=O)CCC2CCCCC2)cc1	none
Oc1ccccc1CN1CCNc2cc(Nc3cccnc3)ncc2C1	KDM5B inhibitor 35µM
CN1Cc2c(cc(N3CCOCC3)nc2-c2ccccc2OC(F)(F)F)C1=O	KDM5B inhibitor 35.5µM
COc1ccc(CN2CCNC(=O)C2CC(=O)NC2CCOCC2)c(F)c1 (centres undefined)	none
O=C(Nc1cccc(F)c1)N1Cc2[nH]cnc2C[C@H]1c1nc(-c2ccc(F)c(Cl)c2)no1	none
C[S+](=O)([O-])c1ccc(-c2cc3c(ccn3Cc3ccncc3)c(N3CCOCC3)n2)cc1	KDM5B inhibitor 25µM
COc1cccc2sc(NC(=O)c3ccc4c(c3)OCCO4)nc12	none
COc1ccc(-c2cc(-c3cnn(C)c3)cn3cncc23)cc1	KDM5B inhibitor 35.5µM
CCOC(=O)C1CC1CN1CCC2(CC1)Cc1ccccc1CNC2=O (centres undefined)	none
CCOC(=O)C1CCN(C(=O)Cc2ccc(N(Cc3ccccc3)C(=O)c3ccco3)cc2)CC1	none
COc1ccc(CN2Cc3[nH]nc(-c4ccccc4OC)c3CC2=O)cc1	none
COc1ccc(NC(=O)N2CCc3c(nc4cc(-c5ccccc5)[nH]n4c3=O)C2)c(C)c1	KDM5B inhibitor 20µM
Cc1nc2ncccn2c1C(=O)N[C@H]1CCOC[C@H]1C1CCOCC1	KDM5B inhibitor 28µM
N#CC1=C(N)OC2=C(C(=O)CC(c3cccc(Cl)c3)C2)C1c1ccc(Cl)cc1 (centres undefined)	none
COc1ccc(C=O)cc1CN1CCCCCC1	none
COc1cccc(CNC(=O)Cn2c(N3CCOCC3)nc(C)cc2=O)c1	none
CC(C)c1ccccc1NC(=O)/C=C/c1c(F)cccc1Cl	none
CN1CCN(CCNC(=O)c2cc(-c3ccccc3)cn2C)CC1	none
Cc1cccc(OCCN2CCC(CO)CC2)c1	none
Cc1ccc(-n2nc(C)c([C@@H]3C=C[C@@H](NCc4ccc(N(C)C)cc4)C3)c2C)cc1Cl	KDM5B inhibitor 40µM
Cc1cc(C)cc(N(CCC#N)C(=O)COC(=O)c2csc(NCc3ccccc3)n2)c1	none
O=C(Nc1cc(=O)[nH]c2nc(C(F)(F)F)nn12)c1ccccc1Cl	none
Nc1ccc(OC2CCCC2)c(Cl)c1	none
CCOC(=O)C1=C(C)N(C2CC2)C(=O)NC1c1ccccc1OC(F)F (centres undefined)	none
CCN(CC)C1=NC(=O)C(CC(=O)Nc2cccc(C(=O)NCCc3ccccc3OC)c2)S1 (centres undefined)	none
O=C(Cc1c[nH]c2ncc(-c3ccccc3)cc12)Nc1ccc(Cl)cc1	none
Cc1ccc(Cl)cc1NC(=O)c1n[nH]c(=O)c2ccccc12	none
COc1ccc(Cc2nnc(SC(C)c3nc4ccccc4c(=O)[nH]3)n2N)cc1 (centres undefined)	none
O=C(N[C@H]1CO[C@H]2[C@@H]1OC[C@@H]2Nc1nccc(-c2cccs2)n1)c1ccccc1	KDM5B inhibitor 35µM
COCCNC(=O)c1nc(-c2ccc(F)cc2)c2ccccn12	KDM5B inhibitor 40µM
Cc1cc(NC(=O)[C@@H]2CCCN2S(=O)(=O)c2ccc(OC(C)C)cc2)no1	none
COc1ccc(/C=C2/CCn3c2nc2cc(Cl)ccc2c3=O)cc1O	none
O=C(NCc1ccccn1)c1ccc(Br)cc1	none
COC(=O)c1ccccc1NC(=O)Cn1cccc1-c1nc(-c2ccccc2)no1	KDM5B inhibitor 28µM
COCCNC(=O)c1ccc2c(c1)N(C)C(CC(=O)N1CCCC1)CO2 (centres undefined)	KDM5B inhibitor 31.6µM
CCSc1nc2n(n1)C(c1ccccc1Cl)C1=C(CCCC1=O)N2 (centres undefined)	none
CC(C)CNC(=O)N1CCOc2ccc(CN3CCOCC3)cc2C1	none
COc1ccc(C(O)Cn2ccn3nc(-c4ccc(C(C)C)cc4)cc3c2=O)cc1 (centres undefined)	none
Cc1nc(C2CC2)ncc1C(=O)N1CCN(C)C2(CCNC(=O)CC2)C1 (centres undefined)	none
Cc1ccc(C(c2cccc(Br)c2)c2cn(C)c3ccccc23)s1 (centres undefined)	none
O=C(OCCF)N1CCC(Oc2cnc3c(ccn3-c3cncnc3)c2)CC1	none
COCc1nc2nccc(-c3ccc(OC)cc3F)n2n1	KDM5B inhibitor 28µM
Cc1ccc(-c2c3c(nc4sc5c(c24)CCCC5)CC(C)(C)CC3=O)cc1	none
CCCCNC(N)=S	none
O=C(CCNC(=O)C1CCCC1)NCCc1ccccc1	none
COc1cccc(CC(=O)Nc2ccc3c(c2)CN(Cc2ccccc2F)C(=O)C(C)O3)c1 (centres undefined)	none
CC(=O)Nc1ccc(NC(=O)Cn2cccc2-c2nc(-c3ccc(F)cc3)no2)cc1	none
CCCCn1c(=O)[nH]c(=O)c2c1nc(COC(=O)C1(c3ccccc3)CCC1)n2CCC	none
COc1ccc(-c2nnc(SCC(=O)N3CCCCC3)o2)cc1	none
COc1cccc(NC(=O)c2c(C)oc3nc(C)nc(N4CCCC4)c23)c1	none
CC(=O)N1CCN(C(=O)Cn2ccc3c(Br)cccc32)CC1	none
C1CCC(COCCc2noc(C3CCCN3)n2)C1 (centres undefined)	none
COc1ccc(NC(=O)C2(C)CN(C)Cc3ccc(NCc4ccccc4)nc32)cn1 (centres undefined)	KDM5B inhibitor 31.6µM
CCc1cc2c(N)c(C(=O)c3ccccc3)sc2nc1C	none
O=C(c1ccc2c(c1)OCO2)N1CCC(c2nc3c(nnn3Cc3cccc(Cl)c3)c(=O)[nH]2)CC1	none
COc1cccc(CN[C@@H]2CCC[C@@H](C(=O)NCc3cc(C)on3)CC(=O)N(C)C2)c1	none
O=C(N[C@H]1CCN2C(=O)c3cc(-c4ccccc4)ccc3NC(=O)[C@H]12)c1cccs1	none
COC(=O)CC(NC(=O)c1cccc(F)c1)c1ccc(OC)c(OC)c1 (centres undefined)	none
Cn1ccc(NC(=O)c2cc(-c3ccccc3F)cc3c2OCCN3Cc2cccnc2)n1	KDM5B inhibitor 28µM
CN(c1ccccc1)c1cc(=O)c2ccnc(-c3cccnc3)c2o1	none
